Among all 320,000 compounds or so, about 9,100 (2.8%) were called active. A call without a number means that no potency is given here. Inconclusive results (about 3%) are left out. Calls come from the whole dose curve; as a rule, active = well fitted activation curve with a large enough effect; inconclusive = small, poorly fitted or top-dose-only effect; inactive = no such curve, though single readings can be large or run the other way. The full list was thinned out, with actives kept by preference.
test: qHTS Assay for Rab9 Promoter Activators; conditions: Huh7 Rab9 promoter-luciferase reporter, luminescence, 24 h; series mostly up to 9.22 µM; note: nearly all actives have a fitted effect of over 60% in size
In short: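 Using Huh7 cells stably transfected with Rab9 promoter–luciferase, compounds were incubated 24 h at 37 °C, 5% CO2; luciferase luminescence was read 10 min after reagent addition.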
Potency is the fitted concentration of half-maximal effect.

SMILES | Potency | activation, negative = inhibition
CC(C)CC(=O)N/C(N)=N/c1nc2ccccc2s1 | 2820 nM (active) | 
COc1ccc(CNc2nccs2)cc1 | inactive | 
CCOc1ccc(NC(=O)CN(C)C(=O)Cc2sc(C)nc2-c2ccc(F)cc2)cc1OCC | inactive | 
COc1ccc(OC)c(/C=N/NC(=O)c2ccc[n+](CC(=O)c3ccccc3)c2)c1 | inactive | 
COc1ccc(CNC(=O)COC(=O)c2ccc(C)c(S(=O)(=O)N3CCOCC3)c2)cc1OC | inactive | 
O=C(NNc1ccccn1)c1ccc(Cl)nc1 | inactive | 
COc1ccc(Cl)cc1NC(=O)COc1ccc2c(c1)OCO2 | inactive | 
COc1ccccc1NC(=O)COC(=O)COc1ccccc1F | inactive | 
COC(=O)c1ccc(NCC(=O)N2CCCCCC2)cc1 | inactive | 
COc1ccc(C)cc1NC(=O)c1ccc(-c2ccc(C(C)=O)cc2)o1 | inactive | 
COc1ccccc1N1CC(C(=O)NCCN2C(=O)S/C(=C\c3cccnc3)C2=O)CC1=O (centres undefined) | inactive | 
CCOC(=O)CSc1nnc(-c2ccncc2)o1 | inactive | 
CCOC(=O)c1c(CNCc2ccccc2F)c2sc(C)cc2n1C | inactive | 
O=C(NNC(=O)c1ccco1)Nc1ccccc1 | inactive | 
CC1CCN(C(=O)COC(=O)CCC(=O)c2cccs2)CC1 | inactive | 
Cc1ccc(C)c(NC(=O)CCC(=O)NNC(=O)c2cccs2)c1 | inactive | 
CCCCc1ccc(NC(=S)N2CCCC(CO)C2)cc1 (centres undefined) | 2820 nM (active) | 
CCc1nc(Nc2ccc(NC(C)=O)cc2)c2oc3ccccc3c2n1 | inactive | 
COc1ccc(-c2nnc3n2CCCCC3)cc1 | inactive | 
Cc1cc(N2CCOCC2)nc(-c2ccc(Br)cc2)n1 | inactive | 
Cc1nc([N+](=O)[O-])cn1CC(=O)Nc1ccc(Cl)cc1 | inactive | 
COc1ccc(N2C(=O)CC(Nc3ccc(F)cc3)C2=O)c([N+](=O)[O-])c1 (centres undefined) | inactive | 
Nc1ccc(Nc2cc(O)c3ncccc3c2)cc1 | inactive | 
CCc1ccccc1NC(=O)CN(C)C(=O)c1cc(C2CC2)nn1-c1ccccc1 | inactive | 
CSc1nnc2ccc(-c3ccc(C)cc3)nn12 | inactive | 
Cc1cc(=O)oc2cc(NC(=O)C(C)Oc3ccccc3)ccc12 (centres undefined) | inactive | 

SMILES | Potency | activation, negative = inhibition
COc1ccc(-c2noc(COc3ccc(Cl)c(C)c3)n2)cc1 | inactive | 
O=C(NC(=S)Nc1ccc(Cl)cc1Cl)C1CC1 | 2820 nM (active) | 
COc1ccc(-c2csc(NC3OC(=O)c4ccccc43)n2)cc1 (centres undefined) | inactive | 
CN1CCN(S(=O)(=O)c2ccc(N3CCN(c4ccccc4O)CC3)c([N+](=O)[O-])c2)CC1 | inactive | 
CC(C)CNC(=O)C(=O)Nc1ccc(N(C)C)cc1 | 3160 nM (active) | 
CN(C)c1ccc(-c2nnc(-c3cccnc3)o2)cc1 | 1580 nM (active) | 
COc1cccc(OCCOc2cccc(/C=N/n3cnnc3)c2)c1 | 2820 nM (active) | 
Cc1cc(C#N)c(SCC(N)=O)nc1-c1ccc(F)cc1 | inactive | 
CC(OC(=O)/C=C/c1ccccc1)C(=O)Nc1ccc(C(N)=O)cc1 (centres undefined) | inactive | 
COc1ccc(S(=O)(=O)N(C)C)cc1NC(=O)CSc1ncccn1 | inactive | 
O=C(CCc1nc(-c2ccccc2)no1)Nc1cccc(C(=O)NC2CC2)c1 | inactive | 
O=C1C=C(c2cccc(Br)c2)C[C@@H](c2ccc(F)cc2)C1 | inactive | 
CC1CN/C(=C\C(=O)c2ccc(Br)cc2)C(=O)N1 (centres undefined) | 501 nM (active) | 
O=C(NCCSc1ccccc1)c1ccco1 | 3550 nM (active) | 
Cc1ccc(-c2csc(NC(=O)Cn3[nH]c(=O)c4ccccc4c3=O)n2)cc1 | inactive | 
Cc1ccc(F)cc1NC(=O)CSCc1c(C)noc1C | inactive | 
CC(=O)Nc1ccc(S(=O)(=O)Nc2ccc(N3CCOCC3)c(F)c2)cc1 | inactive | 
CCCCCCCCC(=O)NCCOc1ccccc1 | inactive | 
O=C(c1ccc(Cl)c(S(=O)(=O)N2CCCCCC2)c1)N1CCN(c2ccc(O)cc2)CC1 | inactive | 
NC1CCN(O)C1=O (centres undefined) | inactive | 
COC(=O)CSc1nc(C)c2ccc(OC)cc2n1 | inactive | 
CCOc1ccc(NC(=O)CN(C)C(=O)c2cccc(S(=O)(=O)N3CCCC3)c2)cc1OCC | inactive | 
Cc1ccc2nc(-c3ccc(Br)cc3)cn2c1 | 316 nM (active) | 
O=C(COC(=O)CCCSc1nc2ccccc2[nH]1)Nc1ccc(Oc2ccccc2)cc1 | inactive | 
Cc1cnc(NC(=O)c2ccccn2)s1 | 282 nM (active) | 
CCN(CC)CCN1C(=O)C(=O)/C(=C(/O)c2ccc(OC)c(OC)c2)C1c1ccccn1 (centres undefined) | inactive | 

SMILES | Potency | activation, negative = inhibition
O=C(Nc1nnc(-c2ccccc2F)s1)c1ccccc1F | 708 nM (active) | 
COc1ccc(C(=O)N/N=c2\oc3ccccc3cc2C(N)=O)cc1 | inactive | 
O=C(NCCc1c[nH]c2ccccc12)c1cccc(Br)c1 |  | -1.43% [at 1.84 µM] (inactive)
CC1CC(=O)Nc2ccccc2N1C(=O)COc1ccc2cc(Br)ccc2c1 (centres undefined) | inactive | 
Cc1cccc(NC(=O)Nc2cccc(Oc3c(F)c(F)c(F)c(F)c3F)c2)c1 | inactive | 
COc1ccc(NC(=O)CC2SC(N3CCCCC3)=NC2=O)cc1OC (centres undefined) | inactive | 
CC(C)C(=O)Nc1ccc(C(=O)NNC(=O)c2cccs2)cc1 | inactive | 
COc1ccccc1C(=O)NC(CCSC)C(=O)N1CCN(C(C)=O)CC1 (centres undefined) | inactive | 
COc1cccc(-c2nnc(N(C)C(=O)c3ccno3)s2)c1 | inactive | 
O=c1cc(CCl)nc2scc(-c3ccccc3)n12 | inactive | 
COc1ccc(C2/C(=C(/O)c3ccccc3)C(=O)C(=O)N2C)c(OC)c1 (centres undefined) | inactive | 
O=C(CSc1nnc2ccccn12)c1ccccc1 | 2510 nM (active) | 
CCc1ccc(N(CC(=O)NCc2cccnc2)S(=O)(=O)c2ccccc2)cc1 | 3550 nM (active) | 
Cn1nc(-c2ccccc2)c2cc([N+](=O)[O-])ccc21 | inactive | 
N#Cc1nc(Cc2ccccc2)oc1NCCc1ccccc1 | 3160 nM (active) | 
O=C(C1Cc2ccccc2CN1C(=O)c1ccco1)N1CCN(c2ccccc2)CC1 (centres undefined) | inactive | 
C=CCNc1nc(Nc2ccc(Cl)cc2)nc(OC)n1 | inactive | 
COc1ccc(OCc2ccc(-c3nc4ccccc4c(=O)n3N)o2)cc1 | 1260 nM (active) | 
COC(=O)C1=CN(c2ccc(F)c(F)c2)C=C(C(=O)OC)C1c1ccc([N+](=O)[O-])cc1 | inactive | 
COc1ccc(C)cc1NC(=O)CCCN1C(=O)NC(C)(C)C1=O | inactive | 
O=C(NCc1ccccc1CN1CCCC1)C1CCN(S(=O)(=O)c2ccc(Cl)cc2)CC1 | inactive | 
O=C(Nc1ccc(Cl)cc1)/C(=C1\CCCN1)[N+](=O)[O-] | 2820 nM (active) | 
O=C(OCC(=O)N1CCc2ccccc21)c1ccc([N+](=O)[O-])cc1 | inactive | 
COc1ccccc1OCCOc1ccc(/C=N/n2cnnc2)cc1 | inactive | 
O=C(Cc1ccc(F)cc1)N/N=C/c1ccc2c(c1)OCO2 | 2820 nM (active) | 
CN(C)CCCN(C(=O)c1ccc(S(=O)(=O)N2CCCCCC2)cc1)c1nc2ccc(Br)cc2s1 | inactive | 

SMILES | Potency | activation, negative = inhibition
CC(C)(Oc1ccc(Cl)cc1)C(=O)OCC(=O)NCCc1ccc(S(N)(=O)=O)cc1 | inactive | 
O=C(OCc1cc(=O)n2ccsc2n1)C1(c2ccc(Cl)cc2)CC1 | inactive | 
COc1cc(OC)c(N2CC(C(=O)Nc3cc(Cl)ccc3N3CCOCC3)CC2=O)cc1Cl (centres undefined) | inactive | 
CCOc1ccc(NC(=O)Nc2cc(C)on2)cc1 | 1120 nM (active) | 
Cc1ccc(NC(=O)C(c2ccccc2)N2CCN(C(=O)c3ccco3)CC2)cc1 (centres undefined) | inactive | 
COc1ccc(/C=N/Nc2nc3ccccc3o2)cc1OC | 1000 nM (active) | 
COc1ccc(Cn2c(=S)[nH]c3cc(C(=O)N4CCCCC4)ccc3c2=O)cc1 | inactive | 
COc1cc2ccccc2cc1C(=O)Nc1ccncc1 | inactive | 
O=C(Nc1nnc(CCN2CCCCC2)s1)c1cccc(Cl)c1 | inactive | 
CCn1ccnc1CN(C)C(=O)c1ccc2nc(Cc3ccc(OC)cc3)oc2c1 | inactive | 
C=CC1(C)CC(=O)C2(O)C(C)(O1)C(OC(C)=O)C(O)C1C(C)(C)CCC(O)C12C (centres undefined) | inactive | 
Cc1ccc(S(=O)(=O)c2nc(NCCCn3ccnc3)sc2Cl)cc1 | inactive | 
COc1cc(F)c(C2=CC(=O)CC(C)(C)C2)cc1F | inactive | 
O=C(OC1CCCCC1=O)c1cccc(S(=O)(=O)NCc2ccccc2)c1 (centres undefined) | inactive | 
O=C(CCNC(=O)c1ccc(Cl)cc1)NC1CCCc2ccccc21 (centres undefined) | inactive | 
Cn1c(NC(=O)c2ccccc2)nc2ccccc21 | 2820 nM (active) | 
Cc1ccc(S(=O)(=O)N(NC2=NS(=O)(=O)c3ccccc32)C(=O)c2ccccc2)cc1 | inactive | 
CN(Cc1ccc(F)cc1)C(=O)COc1ccc2ccccc2c1 | inactive | 
COc1cc2c(cc1OC)C(=O)NCC(C)(C)O2 | inactive | 
CC1=NN(C(N)=S)C(=O)C1N=Nc1cc(Cl)ccc1Cl (centres undefined) | inactive | 
CCOC(=O)CN(C(=O)CN1CCOCC1)c1ccc(Br)cc1 | inactive | 
Cc1c(C(=O)Nc2cccc(-c3nnc4n3CCCCC4)c2)oc2ccccc12 | inactive | 
COc1ccccc1S(=O)(=O)NCc1ccc(C(=O)N(C)Cc2ccc(F)cc2)cc1 | inactive | 
CN(C)CCCN(C(=O)c1ccc(S(=O)(=O)N2CCCCCC2)cc1)c1nc2cc3c(cc2s1)OCCO3 | inactive | 
O=C1CCN(C(=S)NCCc2ccccc2)CC1 | inactive | 
O=C(COC(=O)c1ccccc1Br)Nc1nnc(-c2ccccc2)o1 | inactive | 
